In PubChem BioAssay (Tox21) one finds Potency data, which are given here for seven molecules.

Assay [1] is described as follows: qHTS assay to identify small molecule antagonists of the estrogen related receptor (ERR) signaling pathway - cell viability counter screen (AID 1224818). Further: potency means the concentration at half of the fitted maximal effect. The gist of the method:
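ERR cells, 2,000 per well, compound added after 6 h and incubated 17.5 h at 37 C. Viability read by CellTiter-Fluor fluorescence after a further 30 min at 37 C.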

A short description of assay [2]: qHTS assay to identify small molecule antagonists of the estrogen related receptor (ERR) signaling pathway (AID 1224819;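 further: luminescence from an ERR-driven luciferase reporter measured with One-Glo reagent; series mostly up to about 46 µM; nearly all actives have a fitted effect of over 50% in size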). The gist of the method: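 ERR reporter cell line (NTP) plated at 2,000 cells/well, settled 6 h at 37C/5% CO2, then exposed to LOPAC compounds for 18 h at 37C. One-Glo luciferase luminescence read after 30 min at room temperature.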
The nature of assay [3]: qHTS assay to identify small molecule agonists of the estrogen related receptor (ERR) signaling pathway (AID 1224820). The gist of the method:
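Quantitative HTS of the LOPAC library used NTP ERR reporter cells treated 18 h at 37 C. Signal is luminescence after One-Glo addition and a 30 min room-temperature incubation.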

In assay [4] the test system is estrogen-related receptor alpha (ERRalpha) with PGC-1alpha coactivator, human. Briefly: qHTS assay to identify small molecule antagonists of the estrogen related receptor signaling pathway with the pleiotropic PPARgamma coactivator (PGC) (AID 1224821; calls by dose curve;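 further: series mostly up to about 46 µM; lower luminescence signal means antagonism of PGC/ERR signalling; nearly all actives have a fitted effect of over 50% in size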). The gist of the method: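 Quantitative HTS for antagonism: PGC/ERR cells received compounds after 6 h attachment and were incubated 18 h at 37 C, with luminescence (One-Glo) as the endpoint.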

The nature of assay [5]: qHTS assay to identify small molecule antagonists of the estrogen related receptor signaling pathway with the pleiotropic PPARgamma coactivator (PGC) cell viability counter screen (AID 1224822; further: potency means the concentration at half of the fitted maximal effect). The gist of the method:
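PGC/ERR cells rested 6 h, then compound-treated 17.5 h at 37 C. CellTiter-Fluor added for 30 min at 37 C, viability measured by fluorescence intensity.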

A short description of assay [6]: qHTS assay to identify small molecule agonists of the estrogen related receptor signaling pathway with the pleiotropic PPARgamma coactivator (PGC) (AID 1224823). The gist of the method:
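Cell-based luciferase assay in the NTP-supplied PGC/ERR line, 2,000 cells/well; 18 h compound exposure at 37 C, luminescence after One-Glo.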

Inconclusive results are not listed. Values without a mark were called inactive. Activity calls are given as the source filed them. Unless noted, the call rests on the fitted dose curve; in most records, active means well fitted curve in the direction sought with a large enough effect in the repeat runs; inconclusive means weak or mixed curves; inactive means no such curve, though single readings can be large; an effect the other way counts as inactive or inconclusive.

Take `C[N+]1(C)CCC(OC(=O)C(c2ccccc2)c2ccccc2)CC1`: the Potency result in assay [1], in assay [2], in assay [3], in assay [4], in assay [5] and in assay [6] was “inactive” throughout.
With `CC(=O)[C@H]1CCC2C3CC[C@H]4C[C@H](O)CC[C@]4(C)C3CC[C@@]21C` (some centres not stated), the Potency result in assay [1], in assay [3], in assay [4], in assay [5] and in assay [6] was “inactive” each time.
As for `Ic1ccccc1CNC1C2CCN(CC2)C1C(c1ccccc1)c1ccccc1` (configuration not stated), the Potency in assay [1] and in assay [5] was 19.6 µM (active) each time. The Potency result in assay [3] and in assay [6] was “inactive” each time.
For the molecule `C[C@]12CCC3C(CC[C@H]4C[C@H](O)CC[C@]34C)C1CC[C@@H]2C(=O)CO` (some centres not stated), the Potency entry in assay [1], in assay [3], in assay [4], in assay [5] and in assay [6] was “inactive” throughout.
Regarding `N#C/C(=C/c1ccc(O)c(O)c1)C(N)=S`, the Potency result in assay [1], in assay [3], in assay [4], in assay [5] and in assay [6] was “inactive” each time.
As for `CC[C@@H](C(N)=O)N1CCCC1=O`, the Potency result in assay [1] and in assay [5] was “inactive” each time.
Take `Cc1cc([C@@H]2CCCN2C)on1`: the Potency result in assay [1], in assay [2], in assay [4], in assay [5] and in assay [6] was “inactive” each time.
